{"source": "PubChem BioAssay (NCI)", "note": "About 83,000 compounds went through this panel and 20% of them were active in at least one assay; those are over-represented in the sample as a whole.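 Cells were grown in 96-well plates and exposed to the test compound at a single concentration for 48 hours; results are reported as percent growth, with values below 10 considered active.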 A number with no mark means an inactive call. The source made the active and inactive calls."}
{"tested_on": "MALME-3M melanoma", "assay": "NCI-60 one-dose screen, 48 h (100 = growth as untreated, 0 = no growth, -100 = all killed)", "settings": "10 µM unless noted"}
{"smiles": "O=C1C=Cc2ncccc2C1=O", "growth": "89.9%"}
{"smiles": "COc1cc2c(cc1OC)C(=O)/C(=C/c1cc(-c3ccc4c(c3)OCO4)n[nH]1)C2", "growth": "43.7%"}
{"smiles": "CCN(CC)CCCCCCNc1ccnc2cc(Cl)ccc12", "growth": "99.6%"}
{"smiles": "COC(c1ccccc1)(c1ccccc1)c1ccccc1", "growth": "95.4%"}
{"smiles": "CC(CNc1nc(Nc2ccc(Cl)c(Cl)c2)nc(C(Cl)(Cl)Cl)n1)N(C)C", "note": "(stereo not given)", "growth": "15.6%"}
{"smiles": "COc1cccc2c1C(=O)c1c(O)c3c(c(O)c1C2=O)C[C@@](O)(C(=O)CO)C[C@@H]3OC1C[C@H](N)[C@H](O)[C@H](C)O1", "note": "(stereo not given in full)", "growth": "-57.6% (active)"}
{"smiles": "NC(=O)[C@@H]1CC2CCC1C2", "note": "(stereo not given in full)", "growth": "101%"}
{"smiles": "COc1cc2[nH]c(C(=O)c3cc(OC)c(OC)c(OC)c3)c(N)c2cc1C#CCO", "growth": "31.7%"}
{"smiles": "CN(C)c1ccc(N=C2C=CC(=O)C=C2)cc1", "growth": "85.8%"}
{"smiles": "COc1ccc(C(=O)c2cc(OC)c(OC)c(OC)c2)cc1/C=C/C(=O)c1cc(OC)c(OC)c(OC)c1", "growth": "86.1%"}
{"smiles": "Nc1c(C(=O)Nc2cccc(Br)c2)sc2nc3c(cc12)C(=O)CCC3", "growth": "16.6%"}
{"smiles": "O=C1NC(=Nc2ccc(S(=O)(=O)Nc3nccs3)cc2)S/C1=C\\c1coc2ccccc2c1=O", "growth": "109%"}
{"smiles": "COc1ccc(C(=O)/C=C/c2cc(-c3cc(OC)c(OC)c(OC)c3)n[nH]2)cc1OC", "growth": "-75.5% (active)"}
{"smiles": "COc1cc2[nH]c(C(=O)c3cc(OC)c(OC)c(OC)c3)c(N)c2cc1C#CC1CC1", "growth": "52.4%"}
{"smiles": "COC(=O)c1cc(=O)nc(N/N=C/c2ccc(C)cc2)s1", "growth": "94.3%"}
